SKN-1 inh: suppressors of acrylamide-induced Pgst-4::GFP reporter in worms, primary screen, SKN-1 inhibitor project, whole organism, uHTS, GFP/RFP fluorescence ratio, strain VP596. C. elegans VP596 Pgst-4::GFP/RFP ratio, 24 h. inhibition, % at 21.8 µM. actives 0.49% (n = 360,000). AID 624304, 2012;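 active = interference check ratio from 0.5 to 1.5 plus GFP to RFP signal ratio inhibition reaching or exceeding a fixed threshold, cut at about 30% in these data, passing the limit was not always enough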
M1 antag: human M1 muscarinic receptor antagonists, primary screen, CHO-K1 cells, Fluo-8 calcium fluorescence, 1536-well; Muscarinic acetylcholine receptor M1 (Homo sapiens), P11229; actives 1.3% (n = 360,000); inhibition, % at 3 µM; CHO-K1 hM1, ACh EC80 antagonist;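 active = percent inhibition above its own plate's cutoff, namely the mean of that plate's compound wells plus 3 SD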;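 also: peak over basal fluorescence ratio during 140 s after agonist addition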
Target sequence (P11229 whole entry, looked up): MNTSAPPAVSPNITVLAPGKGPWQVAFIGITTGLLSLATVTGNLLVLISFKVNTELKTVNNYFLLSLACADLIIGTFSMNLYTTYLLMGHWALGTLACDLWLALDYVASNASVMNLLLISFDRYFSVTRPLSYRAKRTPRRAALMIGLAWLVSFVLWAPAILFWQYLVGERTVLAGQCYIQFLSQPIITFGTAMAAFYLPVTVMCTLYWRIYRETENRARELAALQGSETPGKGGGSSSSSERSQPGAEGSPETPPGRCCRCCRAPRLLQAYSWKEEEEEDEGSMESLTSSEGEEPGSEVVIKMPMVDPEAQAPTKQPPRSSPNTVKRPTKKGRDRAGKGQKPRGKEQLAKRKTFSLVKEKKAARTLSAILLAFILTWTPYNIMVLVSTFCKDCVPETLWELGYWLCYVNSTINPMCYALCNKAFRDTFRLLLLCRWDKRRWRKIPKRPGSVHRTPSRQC
ATG4B inh: ATG4B protease inhibitors, primary screen, biochemical, fluorescence, uHTS; Cysteine protease ATG4B (Homo sapiens), Q9Y4P1; ATG4B cleavage of LC3-PLA2, NBD-HPC fluorescence, 1 h; inhibition, % at 8.33 µM; actives 0.51% (n = 340,000); in the data active = inhibition above about 40%
CHRM1 agonist: human M1 muscarinic receptor agonists, primary screen, Fluo-8 calcium fluorescence, CHO-K1 cells, HTS; Muscarinic acetylcholine receptor M1 (Homo sapiens), P11229; CHO-K1 hM1, agonist mode; 0% DMSO, 100% acetylcholine EC100; activation, % at 3 µM; actives 0.33% (n = 360,000); AID 588814, 2011;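 active = activation above the run's mean compound activation plus 3 SD, cut at about 16% in these data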;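 also: peak over basal fluorescence ratio within a 140 s kinetic read after compound addition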
Myeloid diff MLP: induction of myeloid progenitor differentiation, primary screen, cell-based, flow cytometry, MLPCN library | AID 624256, 2012 | ER-HoxA9 myeloid progenitors, lysozyme-GFP differentiation | actives 1% (n = 360,000) | calls only at 10 µM;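 active = normalized GFP-positive differentiation at or above the plate's own cutoff, the solvent-only control mean plus 3 SD; inconclusive = no clear call, values can overlap the other calls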;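 also: cells exposed to compound for four days before flow analysis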
CHRM1 PAM: human M1 muscarinic receptor positive allosteric modulators, primary screen, CHO-K1 cells, Fluo-8 calcium fluorescence, 1536-well. Muscarinic acetylcholine receptor M1 (Homo sapiens), P11229. CHO-K1 hM1, ACh EC20; 0% = ACh EC20, 100% = maximal ACh. activation, % at 3 µM. actives 0.088% (n = 360,000). AID 588819, 2011; in the data active = activation above about 19%, passing the limit was not always enough
Hits are given with their value. Hits are enriched below; roughly 3.5% of the tested compounds scored in any of these assays.

`N#Cc1ccc(CSc2ccc(S(=O)(=O)N3CCCC3)cn2)cc1` gave SKN-1 inh inactive, M1 antag inactive, ATG4B inh inactive, CHRM1 agonist inactive, Myeloid diff MLP inactive and CHRM1 PAM inactive.
Screening COCc1ccc(C(=O)N(C)CC2CCCN(CCc3ccc(OC)cc3)C2)o1 (stereo not given) returned SKN-1 inh inactive, M1 antag 52, ATG4B inh inactive, CHRM1 agonist inactive, Myeloid diff MLP inactive and CHRM1 PAM inactive.
CCOC(=O)C1(C)/C(=N/Nc2cccc(Cl)c2)C(=O)C(=O)N1c1ccccc1 (stereo not given) was read as SKN-1 inh inactive, M1 antag inactive, ATG4B inh inactive, CHRM1 agonist inactive, Myeloid diff MLP inactive and CHRM1 PAM inactive.
`Cc1ccc(S(=O)(=O)N(Cc2ccc(F)cc2)Cc2ccco2)cc1` gave SKN-1 inh inactive, M1 antag inactive, ATG4B inh inactive, CHRM1 agonist inactive, Myeloid diff MLP inactive and CHRM1 PAM inactive.
CN1CCN(CC(=O)N2c3ccccc3Sc3ccccc32)CC1 was read as SKN-1 inh inactive, M1 antag 100, ATG4B inh inactive, CHRM1 agonist inactive, Myeloid diff MLP inactive and CHRM1 PAM inactive.
For COCCNc1nc(-c2ccc(OC)cc2)c(-c2ccc(OC)cc2)s1 the results were SKN-1 inh inactive, M1 antag inactive, ATG4B inh inactive, CHRM1 agonist inactive, Myeloid diff MLP inactive and CHRM1 PAM inactive.
Screening CCOc1ccc(Br)cc1C(=O)Nc1ccc(C(=O)NCC(C)C)cc1 returned SKN-1 inh inactive, M1 antag inactive, ATG4B inh inactive, CHRM1 agonist inactive, Myeloid diff MLP active and CHRM1 PAM inactive.
`CCOc1cccc(/C=C(\C#N)C(=O)NC2CC2)c1` gave SKN-1 inh inactive, M1 antag inactive, ATG4B inh inactive, CHRM1 agonist inactive, Myeloid diff MLP inactive and CHRM1 PAM inactive.
For COc1ccccc1NC(=O)NNC(=O)c1ccc2c(c1)NC(=O)C(C)(C)O2 the results were SKN-1 inh inactive, M1 antag inactive, ATG4B inh inactive, CHRM1 agonist inactive, Myeloid diff MLP inactive and CHRM1 PAM inactive.
`Cc1ccc2nc(/C(C#N)=C\c3cc(O)ccc3[N+](=O)[O-])[nH]c2c1` gave SKN-1 inh inactive, M1 antag inactive, ATG4B inh inactive, CHRM1 agonist inactive, Myeloid diff MLP inactive and CHRM1 PAM inactive.
Screening Fc1ccc(-c2nc3ccc(Cl)cn3c2Cc2ccsc2)cc1 returned SKN-1 inh 40, M1 antag inactive, CHRM1 agonist inactive, Myeloid diff MLP inactive and CHRM1 PAM inactive.
`CCOC(=O)C1CCCN(C(=O)c2cccc(S(=O)(=O)N(C)c3ccc(C)cc3)c2)C1` (stereo not given) gave SKN-1 inh inactive, M1 antag 37.4, ATG4B inh inactive, CHRM1 agonist inactive, Myeloid diff MLP inactive and CHRM1 PAM inactive.
`CN(C(=O)COC(=O)c1ccc(S(=O)(=O)N2CCCC2)cc1)c1ccccc1` gave SKN-1 inh inactive, M1 antag 50, ATG4B inh inactive, CHRM1 agonist inactive, Myeloid diff MLP inactive and CHRM1 PAM inactive.
CCCCN1/C(=C/c2ccc3ccccc3[n+]2CC)Sc2ccccc21 was read as SKN-1 inh 36.5, M1 antag 44.3, ATG4B inh inactive, CHRM1 agonist 26.1, Myeloid diff MLP active and CHRM1 PAM inactive.
`Cc1cc(C)c2nc(C(F)(F)F)nc(N3CCN(C(=O)c4ccco4)CC3)c2c1` gave SKN-1 inh 36, M1 antag inactive, ATG4B inh inactive, CHRM1 agonist inactive, Myeloid diff MLP inactive and CHRM1 PAM inactive.
`O=C(CSc1nnnn1C1CC2CCC1C2)Nc1ccnc2ccccc12` (stereo not given) gave SKN-1 inh inactive, M1 antag 32.3, ATG4B inh inactive, CHRM1 agonist inactive, Myeloid diff MLP inactive and CHRM1 PAM inactive.
`CC[N+](C)(C)CCN(Cc1ccc(Cl)cc1)c1ccccn1` gave SKN-1 inh inactive, M1 antag 80, ATG4B inh inactive, CHRM1 agonist inactive, Myeloid diff MLP inactive and CHRM1 PAM inactive.
c1ccc2c(c1)CCN(C1=Nc3cccc4cccc1c34)C2 was read as SKN-1 inh 49, M1 antag inactive, ATG4B inh inactive, CHRM1 agonist inactive, Myeloid diff MLP inactive and CHRM1 PAM inactive.

Compound activity deposited in PubChem BioAssay by several laboratories.
